NALP3 yeast inh: NALP3 inflammasome inhibitors in reconstituted yeast, primary screen, luminescence, uHTS. Yeast reconstituted NLRP3/ASC/caspase-1, beta-gal luminescence, 24 h. inhibition, % at 10 µM. hit rate 0.39% among 330,000;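 active = inhibition of 50% or more; inactive = inhibition below 50%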
tim10-1 inh: growth inhibitors of tim10-1 mutant yeast, primary screen, luminescence, uHTS; inhibition, % at 20 µM; S. cerevisiae tim10-1 ts strain growth, BacTiter-Glo, 24 h; hit rate 2.2% among 330,000;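 active = inhibition of at least 40%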;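 also: mutant grown at 25 °C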
tim23-1 inh: growth inhibitors of tim23-1 mutant yeast, primary screen, luminescence, uHTS; S. cerevisiae tim23-1 growth, BacTiter-Glo luminescence, 24 h; inhibition, % at 20 µM; hit rate 1.3% among 330,000;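 active = growth inhibition of the mutant yeast at or above 50%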;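 also: temperature-sensitive mutant grown at 25 °C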
TIM10 inh: growth inhibitors of isogenic TIM10 control yeast, primary screen, counter-screen for tim10-1 yeast inhibitor project, luminescence, uHTS; S. cerevisiae TIM10 strain growth, BacTiter-Glo luminescence, 24 h; inhibition, % at 10 µM; hit rate 1.4% among 330,000; AID 463195, 2010;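 active = inhibition of 40% or more at the single tested concentration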;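 also: wild-type TIM10 isogenic control strain grown at permissive 25 °C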
PfHsp90 yeast 2: growth inhibition of PfHsp90-expressing yeast, primary screen, antimalarial PfHsp90 inhibitor project, S. cerevisiae, BacTiter-Glo luminescence, single point, set 2; BacTiter-Glo ATP, 48 h; yeast lacking PDR1 and PDR3 efflux regulators; hit rate 0.32% among 310,000; AID 504621, 2011; inhibition, % at 9.4 µM;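 active = every replicate shows inhibition above about 80%, whatever the replicate mean, limit read from the data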
NALP3 yeast conf: NALP3 inhibitors retested in yeast, confirmation, luminescence, single concentration | shares compounds with NALP3 yeast inh | yeast expressing human NALP3 | inhibition, % at 10 µM | hit rate 81% among 1,300; in the data active = inhibition above about 48%
Casp1 ASC ctr: CASP1-PYCARD signaling inhibition in yeast, confirmatory test, counterassay for NLRP3 inhibitor program, one-dose; shares compounds with NALP3 yeast inh; yeast expressing Caspase-1-ASC, luminescence counter screen; inhibition, % at 10 µM; hit rate 66% among 1,000; AID 488784, 2010
NALP3 yeast rt: NALP3 inhibitors in yeast, repeat test, confirmation, luminescence, single concentration, retest. shares compounds with NALP3 yeast inh. yeast expressing human NALP3, luminescence read-out. inhibition, % at 10 µM. hit rate 53% among 1,000. AID 488794, 2010
A number is an active result. Only some compounds are listed: those with a hit (about 3.7% of all), similar ones and a draw of the others. Rule as the data show it, unless noted: active = inhibition above about 50%; inactive = the rest.

For COc1ccc(C(C)(C)C)cc1NC(=O)c1cncc(Br)c1 the results were NALP3 yeast inh 56.1, tim10-1 inh inactive, tim23-1 inh inactive, TIM10 inh inactive, NALP3 yeast conf 61.9, Casp1 ASC ctr 58.1 and NALP3 yeast rt 54.9.
Cn1c(N2CCOCC2)c(/C=N/OC(=O)c2ccc(F)cc2)c2ccccc21 was read as NALP3 yeast inh 65.2, tim10-1 inh inactive, tim23-1 inh inactive, TIM10 inh inactive, PfHsp90 yeast 2 inactive, NALP3 yeast conf 84.5, Casp1 ASC ctr 61.2 and NALP3 yeast rt 55.6.
For c1nc(C2CCCCC2)cc2cc3c(cc12)OCO3 the results were NALP3 yeast inh 51.0, tim10-1 inh inactive, tim23-1 inh inactive, TIM10 inh inactive, PfHsp90 yeast 2 inactive and NALP3 yeast conf 53.8.
Screening C(=C\c1ccccc1)/CSc1nnc(-c2cccnc2)o1 returned NALP3 yeast inh 52, tim10-1 inh inactive, tim23-1 inh inactive, TIM10 inh inactive, PfHsp90 yeast 2 inactive, NALP3 yeast conf inactive, Casp1 ASC ctr inactive and NALP3 yeast rt inactive.
Screening O=S(=O)(Nc1ncccc1O)c1ccc(Cl)cc1 returned NALP3 yeast inh inactive, tim10-1 inh inactive, tim23-1 inh inactive and TIM10 inh inactive.
For O=C(Cn1c(O)c(/C=C2\C=Nc3ccccc32)sc1=O)N1CCOCC1 the results were NALP3 yeast inh inactive, tim10-1 inh inactive, tim23-1 inh inactive, TIM10 inh inactive and PfHsp90 yeast 2 inactive.
Screening COc1ccc(C(=O)N2CCN(C(=O)Cc3ccccc3)CC2)cc1 returned NALP3 yeast inh inactive, tim10-1 inh inactive, tim23-1 inh inactive, TIM10 inh inactive and PfHsp90 yeast 2 inactive.
Screening c1cc(-c2cc3cc4c(cc3cn2)OCO4)cs1 returned NALP3 yeast inh 57, tim10-1 inh inactive, tim23-1 inh inactive, TIM10 inh inactive, PfHsp90 yeast 2 inactive, NALP3 yeast conf 51, Casp1 ASC ctr inactive and NALP3 yeast rt inactive.
For CN(C)CCN(C(=O)c1ccc2ccccc2c1)c1nc2cc3c(cc2s1)OCCO3 the results were NALP3 yeast inh inactive, tim10-1 inh inactive, tim23-1 inh inactive, TIM10 inh inactive and PfHsp90 yeast 2 inactive.
O=C(Nc1cnc2ccccc2c1)c1ccco1 was read as NALP3 yeast inh 51.7, tim10-1 inh inactive, tim23-1 inh inactive, TIM10 inh inactive, PfHsp90 yeast 2 inactive, NALP3 yeast conf inactive, Casp1 ASC ctr inactive and NALP3 yeast rt inactive.
COc1ccc(/C=C2/CCc3ccccc3C2=O)cc1OC was read as NALP3 yeast inh inactive, tim10-1 inh inactive, tim23-1 inh inactive, TIM10 inh inactive and PfHsp90 yeast 2 inactive.
`N/C(=N\OC(=O)CCCOc1ccccc1)c1cccc(Br)c1` gave NALP3 yeast inh inactive, tim10-1 inh inactive, tim23-1 inh inactive, TIM10 inh inactive and PfHsp90 yeast 2 inactive.
`COc1ccc([C@H]2[C@@H]3C=CCC[C@@]3(C)C(=O)N2Cc2ccccc2)cc1Cl` gave NALP3 yeast inh inactive, tim10-1 inh inactive, tim23-1 inh inactive and TIM10 inh inactive.
`Nc1c(N(Cc2ccco2)C(=O)c2cccc(Cl)c2)c(=O)[nH]c(=O)n1Cc1ccccc1` gave NALP3 yeast inh inactive, tim10-1 inh inactive, tim23-1 inh inactive, TIM10 inh inactive and PfHsp90 yeast 2 inactive.
Screening O=C(/C=C/c1cccc([N+](=O)[O-])c1)NCCSCc1cccc(Cl)c1 returned NALP3 yeast inh 71.3, tim10-1 inh inactive, tim23-1 inh inactive, TIM10 inh inactive, PfHsp90 yeast 2 inactive and NALP3 yeast conf inactive.
Screening O=C(Nc1ccc([N+](=O)[O-])cc1)Nc1ccc(Cl)cc1F returned NALP3 yeast inh 76, tim10-1 inh inactive, tim23-1 inh inactive, TIM10 inh inactive, PfHsp90 yeast 2 inactive, NALP3 yeast conf 49, Casp1 ASC ctr inactive and NALP3 yeast rt inactive.
`Cc1ccc2c(c1)CCCN2C(=O)c1cc(C)c(C)s1` gave NALP3 yeast inh 52, tim10-1 inh inactive, tim23-1 inh inactive, TIM10 inh inactive, PfHsp90 yeast 2 inactive, NALP3 yeast conf 59, Casp1 ASC ctr inactive and NALP3 yeast rt inactive.
